Reference: PubChem BioAssay AID1159580 (chemical genetic matrix, 2015)
The campaign covered roughly 5,500 compounds. About 2,000 (36%) were called active. Inconclusive results (about 18%) are left out. Cut-off read from the data, not from the text of the source: active = normalized growth mostly below about 0.91 (no sharp cut-off); inconclusive = no clear call, values can overlap the other calls; inactive = mostly above about 0.92. The list shows a part of the results.

Assay: chemical genetic growth profiling, strain panel (AID 1159580);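 note: tested at 20 µM; growth read once vehicle control cultures reached saturation at 30 °C; 1 = growth at the plate median or of vehicle wells; lower values mean less growth of the strain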
Conditions: S. cerevisiae deletion strains, growth OD

Measured: normalized growth

CN(C)CC/C=C1\c2ccccc2COc2ccccc21
inactive: locus YAL013W, strain DEP1, active compounds read low 0.998 | locus YAL040C, strain CLN3, active compounds read low 0.997 | locus YCL061C, strain MRC1 (second series), active compounds read low 0.992 | locus YDR150W, strain NUM1, active compounds read low 1.01 | locus YDR363W, strain ESC2, active compounds read low 0.944 | locus YER002W, strain NOP16, active compounds read low 1.01 | locus YGR078C, strain PAC10, active compounds read low 1.01 | locus YJR075W, strain HOC1, active compounds read low 0.952 | locus YMR263W, strain SAP30, active compounds read low 0.991 | locus YNL128W, strain TEP1, active compounds read low 1.01 | locus YNL153C, strain GIM3, active compounds read low 1.03 | locus YNL175C, strain NOP13, active compounds read low 1.02 | locus YNL197C, strain WHI3, active compounds read low 1 | locus YNL224C, strain SQS1, active compounds read low 1.03 | locus YOR083W, strain WHI5 (second series), active compounds read low 0.997
